Gal4-VP16 FLuc = counter-screen for ROR gamma inhibitors: Gal4-VP16 reporter; Drosophila S2 Gal4-VP16 UAS-luciferase, luminescence, 20 h; Potency, µM (doses to about 53.6 µM), for the others: at the highest dose activity, negative = inhibition, usual class: inhibitors; 3.5% of 310,000 active; AID 2546;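 note: Gal4-VP16 expression switched on by copper sulfate through the metallothionein promoter; % is set by controls: 0 for no effect and ±100 for the full control effect; nearly all actives have a fitted effect of over 50% in size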
ClpP mod = qHTS Assay for Activators of ClpP. purified B. subtilis ClpP, FRET peptide cleavage, 20 min. Potency, µM (top dose mostly 57.5 µM), inactives show top-dose activity change, negative = active. 1.9% of 340,000 active. AID 651965, 2013; active = well fitted falling curve with a large enough effect; inconclusive = small, poorly fitted or top-dose-only effect; inactive = no such curve, though single readings can be large or run the other way; note: the source files actives as falling curves though it sought activators and does not explain the sign; nearly all actives have a fitted effect of over 65% in size
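Purified B. subtilis ClpP, 10 microg/mL final in Tris/HCl pH8 with KCl, BSA, glycerol and Tween-20, cleaved an Abz/nitrotyrosine-quenched decapeptide. Fluorescence (ex 320, em 430) was read at 0 and 20 min at room temperature. Delta was normalized to 5.8 microM ADEP and DMSO/no-enzyme controls.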
Epigenetic reg = regulators of epigenetic silencing causing reporter derepression in mouse cells; 0.2% of 280,000 active; AID 1865; murine LDR cells, GFP reporter derepression, 30 h; Potency, µM (series often up to 53.9 µM), inactives show at the top dose GFP activation, most hits filed as activators; note: % of control where 0% means no effect; nearly all actives have a fitted effect of over 60% in size
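Derepression of a silenced CMV-GFP reporter in murine LDR cells is scored by enumerating GFP-positive cells with a laser-scanning microplate cytometer after 30 hours of treatment at 37 C.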
PINK1 modulator = PINK1 expression modulation | PINK1 immunofluorescence, high-content cytometry, 24 h | Potency, µM (titrated, usually from 76.6 µM), without a hit: at the highest dose activation (PINK1 increase), hits mostly activators | 0.2% of 410,000 active; active = well fitted activation curve with a large enough effect; inconclusive = small, poorly fitted or top-dose-only effect; cell line not stated here; note: % of control where 0% means no effect; nearly all actives have a fitted effect of over 65% in size
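PINK1 protein, normally rapidly degraded, was detected by immunofluorescence after 24 hour compound treatment of a stable cell line. Titration data (5 concentrations) came from laser-scanning cytometry, with CCCP-treated wells as controls.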
RORg inh = blocks mouse ROR gamma transcriptional activity; 5.4% of 310,000 active; Potency, µM (titrated, usually from 53.6 µM), inactives show at the top dose activity change, negative = inhibition, actives largely listed as inhibitors; Drosophila S2 Gal4-RORgamma UAS-luciferase reporter, 20 h; note: % is set by controls: 0 for no effect and ±100 for the full control effect; nearly all actives have a fitted effect of over 60% in size
Target sequence (P51450 whole entry, looked up, the tested form may be a part): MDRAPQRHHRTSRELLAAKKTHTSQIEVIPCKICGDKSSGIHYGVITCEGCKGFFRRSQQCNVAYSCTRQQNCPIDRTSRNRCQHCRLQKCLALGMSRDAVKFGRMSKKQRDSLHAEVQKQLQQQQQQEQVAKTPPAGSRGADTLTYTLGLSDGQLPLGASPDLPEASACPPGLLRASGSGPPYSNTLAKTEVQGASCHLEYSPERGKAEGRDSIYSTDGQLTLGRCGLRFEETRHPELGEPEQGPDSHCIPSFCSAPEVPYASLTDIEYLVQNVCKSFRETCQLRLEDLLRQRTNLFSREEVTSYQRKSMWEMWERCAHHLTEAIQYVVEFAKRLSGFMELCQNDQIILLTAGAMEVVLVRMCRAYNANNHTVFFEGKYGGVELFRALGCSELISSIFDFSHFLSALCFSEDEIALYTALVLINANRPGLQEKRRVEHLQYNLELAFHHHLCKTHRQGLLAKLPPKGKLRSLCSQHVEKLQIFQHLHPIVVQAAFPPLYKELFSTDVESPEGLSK
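Read-out: Photinus luciferase luminescence; inhibitors lower reporter signal. Insect Schneider cells with Gal4-ROR gamma fusion under metallothionein promoter, UAS reporter; 700 uM final copper sulfate induction, 20 hr, ambient temperature.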
Sfp PPTase inh = inhibitors of Bacillus subtilis Sfp phosphopantetheinyl transferase; Q9F4F7; AID 1490; Biochemical Sfp PPTase activity, qHTS; 3.5% of 310,000 active; Potency, µM, inactives show largest response in the series, negative = inhibition, actives largely listed as inhibitors;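 note: the enzyme is Sfp with the accession as filed and its product quenches rhodamine fluorescence; 0% = enzyme reaction without inhibitor and -100% = no enzyme wells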
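Fluorescence-quenching assay with 15 nM Sfp, 5 uM rhodamine-CoA and 12.5 uM BHQ-2-labelled ybbR peptide in pH 7.6 Hepes/MgCl2 buffer. Enzyme was pre-incubated with compound for 15 min at room temperature. Rate was taken from the 30-min fluorescence change (525/598 nm).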
Starred values were filed as active, the others as inactive; ? = inconclusive; . = no result shown; [ ] = dose if it differs, or a comment. Shown are actives, neighbours in structure and some others; about 8.1% of the full set was active somewhere. Unless noted, calls come from the whole dose curve; as a rule, active = well fitted curve in the direction sought with a large enough effect; inconclusive = small, poorly fitted or top-dose-only effect, or another doubt; inactive = no such curve, though single readings can be large; an effect the other way counts as inactive or inconclusive. Potency is the fitted concentration of half-maximal effect.

SMILES	Gal4-VP16 FLuc	ClpP mod	Epigenetic reg	PINK1 modulator	RORg inh	Sfp PPTase inh
CNC(=O)c1[nH]cnc1C(=O)Nc1ccccn1	-15.3%	.	-1.1%	-0.3%	-27.7%	-0.4%
Brc1ccc(CNCc2cccs2)cc1	2.5%	1.2%	-1.9%	1.9%	3.8%	4.3%
Cc1cccc2c(/C=C/c3ccc(N(C)C)cc3)ccnc12	.	1.1%	.	0.3%	.	.
COc1cc(/C=N/n2c(-c3ccccc3)n[nH]c2=S)cc(OC)c1OC	-8.9%	.	-1.0%	6.8%	-32.8%	-10.5%
COc1ccccc1/C=N\NC(=O)c1c(C)nc2ccc(Cl)cn12	?	-13.4%	.	0.2%	?	18.7%
Cc1ccc(Cl)cc1N1C(=O)CC(C)(C)CC1=O	2.3%	0.3%	.	0.4%	0.7%	10.6%
C=CCn1c(=S)[nH]c2ccc(Br)cc2c1=O	3.16µM*	1.8%	0.0%	-1.0%	2.82µM*	13.2%
O=C(NNC1OC(CO)C(O)C(O)C1O)c1cccc(Br)c1 (stereo not drawn)	11.3%[10 µM]	-3.5%	1.1%	-0.4%	11.2µM*	-7.7%
COc1ccc(-c2ccc(C#N)c(SCC(=O)NCc3ccco3)n2)cc1OC	-52.1%	.	-1.7%	9.8%	49.7%	?
CCCOc1cccc(C2c3c(oc4ccccc4c3=O)C(=O)N2c2nncs2)c1 (stereo not drawn)	.	-0.2%	2.5%	0.3%	.	.
Cc1nc2cc(NC(=O)C3COc4ccccc4O3)ccc2s1 (stereo not drawn)	12.5%	.	-7.0%	1.4%	25.3%	-2.0%
COCCn1c(N)c(C(=S)NC(=O)c2cccs2)c(=O)[nH]c1=O	-9.9%	-0.6%	-4.8%	2.4%	5.9%	25.1µM*
Cn1ncc2c(Nc3cc(C(F)(F)F)ccc3Cl)ncnc21	.	-4.4%	0.0%	3.4%	.	.
COc1cc(-c2cnc3ccccc3c2)cc2c1OCCN(S(=O)(=O)C[C@]13CC[C@H](CC1=O)C3(C)C)C2	.	.	.	-0.2%	.	.
Fc1ccc(CNC(=S)NCc2ccccc2)cc1	?	0.9%	.	2.7%	11.2µM*	-1.7%
Cc1ccccc1NC(=S)N(CCN1CCOCC1)Cc1ccccc1F	-24.8%	.	?	3.1%	14.1µM*	11.2%
COc1ccccc1C1CN(CCNC(=O)c2ccc3c(c2)OCCO3)Cc2ccccc2O1 (stereo not drawn)	.	.	.	0.5%	.	.
Cc1ccc2nc(C)cc(N/N=C/c3ccccc3O)c2c1	7.94µM*	3.7%	.	3.3%	5.62µM*	6.0%
CCN(c1ccccc1)S(=O)(=O)c1ccc(NC(=O)c2nc(SC)ncc2Cl)cc1	.	-2.5%	-1.0%	10.0%	.	.
CC1(C)Cc2c(c(N3CCOCC3)nc3sc(C(=O)N4CCCCC4)c(N)c23)CO1	2.0%	-19.4%	-1.0%	0.7%	-11.6%	15.8µM*
O=C(Cc1ccccc1)Nc1scc(-c2ccccc2)c1C(=O)N1CCOCC1	3.9%	0.1%	0.0%	-2.4%	-0.7%	0.3%
c1ccc(COc2ccc(CNCc3cccs3)cc2)cc1	15.8µM*	0.9%	-1.5%	-3.0%[38.3 µM]	?	56.2µM*
COc1cc(NC(=S)N2CCCC(CO)C2)c(OC)cc1Cl (stereo not drawn)	1.1%	-1.2%	-0.9%	0.6%	6.4%	39.8µM*
Cc1cccc(/C=N/NC(=O)Cc2cccs2)c1	16.7%	.	-2.9%	4.9%	30.5%	6.5%
O=C(O)c1cccc(CN2C(=O)S/C(=C/c3cccc([N+](=O)[O-])c3)C2=O)c1	7.08µM*	-1.0%	-7.1%	2.3%	5.62µM*	70.8µM*
SMILES	Gal4-VP16 FLuc	ClpP mod	Epigenetic reg	PINK1 modulator	RORg inh	Sfp PPTase inh
O=C(Cc1ccccc1)NC(=S)Nc1ccc(OC(F)F)cc1	11.2µM*	.	.	0.0%	20µM*	15.3%
O=C(Nc1cccc(Cl)c1)Nc1nnc(-c2ccncc2)s1	-11.2%	-12.2%	1.0%	7.08µM*	?	-2.7%
Cc1cccc(Oc2nc(-c3ccncc3)nc3ccccc23)c1	-2.8%	.	1.6%	2.9%	-19.2%	?
Cc1cc(C(=O)Nc2nnc(C3CCCCC3)s2)no1	1.6%	0.7%	-0.9%	11.6%[38.3 µM]	20µM*	-9.7%
COc1cc(/C=N/Nc2nc3ccccc3o2)cc(OC)c1O	?	?	0.0%	.	?	?
Cc1cc(N2CCC(C)CC2)nc(-n2nc(C)cc2C)n1	1.26µM*	-4.7%	1.8%	-0.7%	0.398µM*	18.9%
COCCNC(=S)NN(c1ccccc1)c1ccccc1	?	.	1.2%	-1.2%	7.94µM*	?

Assay outcomes as filed in PubChem.
